Screening data: PubChem BioAssay, several laboratories
GDH-TPI counter-1 – inhibits GDH-TPI coupling enzymes, artifact for Mtb FBA screen. GDH-TPI coupled enzyme counterscreen, NADH absorbance. inhibition, % at 4.8 µM. 360,000 compounds, 1.2% hits. AID 588335; in the data active = inhibition above about 30%;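 note: 0% = DMSO wells and 100% = wells lacking the enzyme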
RecA splice inh – blocks M. tuberculosis RecA intein splicing. cell-free RecA intein splicing, fluorescence. inhibition, % (concentration not given with the values). 290,000 compounds, 0.75% hits; in the data active = inhibition above about 30%;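 note: 0% = vehicle wells and 100% = reference inhibitor control wells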
Mtb betalactam – beta-lactam sensitization of Mtb H37Rv; inhibition, % at 25 µM; M. tuberculosis H37Rv growth with meropenem, percent inhibition; 330,000 compounds, 0.27% hits; AID 434955;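 note: growth measured after seven days incubation then overnight dye step; 0% = bacteria only wells and 100% = bacteria with antibiotic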
Mtb UGM inh – blocks M. tuberculosis UGM enzyme. P9WIQ1. purified UGM, fluorescence polarization probe displacement. inhibition, % at 10 µM. 320,000 compounds, 0.06% hits. AID 504406; in the data active = inhibition above about 10%, passing the limit was not always enough
Target sequence (P9WIQ1 whole entry, looked up): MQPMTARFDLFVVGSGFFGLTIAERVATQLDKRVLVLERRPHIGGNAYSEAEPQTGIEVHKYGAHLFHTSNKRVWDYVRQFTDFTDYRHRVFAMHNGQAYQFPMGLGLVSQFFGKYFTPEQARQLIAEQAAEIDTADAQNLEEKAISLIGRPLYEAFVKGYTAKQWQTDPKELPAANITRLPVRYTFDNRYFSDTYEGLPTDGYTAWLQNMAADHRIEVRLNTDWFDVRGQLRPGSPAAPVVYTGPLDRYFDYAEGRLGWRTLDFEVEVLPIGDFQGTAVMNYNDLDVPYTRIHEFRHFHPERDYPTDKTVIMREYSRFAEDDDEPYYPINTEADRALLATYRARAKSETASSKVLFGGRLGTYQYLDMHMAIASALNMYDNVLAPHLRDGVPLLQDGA
Mtb FBA inh – inhibitors of M. tuberculosis fructose-bisphosphate aldolase; 360,000 compounds, 2.3% hits; purified M. tuberculosis FBA, fluorescence read-out; P9WQA3; inhibition, % at 1 µM; in the data active = inhibition above about 27%;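 note: 0% = vehicle and 100% = reference inhibitor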
Rv3671c inh – inhibitors of M. tuberculosis serine protease Rv3671c; AID 2606; P9WHR9; inhibition, % at 5.96 µM; 320,000 compounds, 0.048% hits; in the data active = inhibition above about 38%;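 note: extracellular domain of Rv3671c used as enzyme; 0% = enzyme with DMSO and 100% = no enzyme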
GFP chromophore – counter-screen: blocks GFP chromophore formation; AID 434968; EC50, µM; shares compounds with RecA splice inh; 2,100 compounds, 83% hits; cell-free GFP chromophore formation, fluorescence
Rv3671c cf – Rv3671c protease inhibition, confirmation | shares compounds with Rv3671c inh | inhibition, % at 5.96 µM | 140 compounds, 40% hits | AID 2761; in the data active = inhibition above about 38%
Mtb FBA confirm – Mtb FBA inhibition, confirmed. inhibition, % at 1 µM. purified M. tuberculosis FBA, fluorescence read-out. AID 651616. shares compounds with Mtb FBA inh. 5,600 compounds, 78% hits; in the data active = inhibition above about 27%;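 note: 0% = vehicle wells and 100% = reference inhibitor wells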
GDH-TPI counter-2 – inhibits GDH-TPI coupling enzymes, flagging Mtb FBA hits | shares compounds with Mtb FBA inh | GDH-TPI coupled enzyme counterscreen, fluorescence | inhibition, % at 1 µM | 5,600 compounds, 81% hits | AID 652141; in the data active = inhibition above about 10%
GDH-TPI DR – inhibits GDH-TPI coupling enzymes in dose response. 170 compounds, 79% hits. IC50, µM. AID 652145. shares compounds with Mtb FBA inh. GDH-TPI coupled enzyme assay, fluorescence, artifact counterscreen
Active calls of the source: *; i = inactive; ? = inconclusive; . = no result given; + = active, no number. A selection: hits, their analogues and other compounds. The true share with any hit is near 4%. Unless noted, the rule behind the calls is not given here.

SMILES | GDH-TPI counter-1 | RecA splice inh | Mtb betalactam | Mtb UGM inh | Mtb FBA inh | Rv3671c inh | Rv3671c cf | others
C#CCNCCS(=O)(=O)N(Cc1ccc(Br)cc1)[C@@H](CC(C)C)C(=O)O | 4 | . | . | . | -2 | . | .
O=C1c2c(O)cccc2Cc2cccc(O)c21 | 1 | . | -1 | -2 | 0 | 58* | 27
CC1CCCCN1C(=O)c1ccc(Br)o1 (stereo unspecified) | -2 | 2 | -10 | 4 | -2 | -7 | .
CCc1nc(C(N)=O)c2[nH]c(=O)n(-c3ccc(OC)cc3OC)c2n1 | -6 | -2 | ? | -1 | 2 | -1 | .
CC1CC(C)CN(S(=O)(=O)c2cccc3nsnc23)C1 (stereo unspecified) | 4 | 1 | -5 | 0 | 1 | -7 | .
Oc1ccc(/C=N/Nc2ccnc3cc(Cl)ccc23)cc1O | 5 | -1 | 1 | -1 | -3 | 54* | 30
CCOC(=O)c1c(NC(=O)c2ccco2)n(C2CCCCC2)c2nc3ccccc3nc12 | 15 | 55* | 68 | 1 | 63* | -32 | . | GFP chromophore=21*;Mtb FBA confirm=14;GDH-TPI counter-2=9;GDH-TPI DR=2.9*
CC1(C)Cc2c(C#N)c(NCCc3ccccc3)nc(-c3ccco3)c2CO1 | 13 | 3 | -13 | 0 | 35* | 81* | 15 | Mtb FBA confirm=171*;GDH-TPI counter-2=135*
CCOC(=O)C1=C(NC(=S)NC(=O)c2ccccc2)c2ccccc2CC1C(C)C (stereo unspecified) | 2 | 5 | -3 | -6 | 2 | 55* | -12
COc1ccc(-c2cc(C(F)(F)F)nc(S(=O)(=O)CCC(=O)N3CCOCC3)n2)cc1 | 10 | 6 | 47 | -1 | 0 | 60* | -7
Cc1cc(NS(=O)(=O)c2ccc(Nc3nc(-c4sc(NC(=O)c5ccccc5)nc4C)cs3)cc2)no1 | . | -3 | 11 | 0 | . | 63* | 50*
CC1(C(=O)NS(=O)(=O)c2ccc(F)cc2F)CCN1C(=O)C1CCCCC1 (stereo unspecified) | -1 | . | . | . | 1 | . | .
C=CCn1c(NC(=O)c2ccc(Br)o2)c(S(=O)(=O)c2ccccc2)c2nc3ccccc3nc21 | 1 | 46* | -3 | 2 | 50* | -102 | . | GFP chromophore=31*;Mtb FBA confirm=52*;GDH-TPI counter-2=47*
CC(=O)c1c(OC(=O)c2ccco2)c2ccccc2n1C | 11 | 11 | 10 | -1 | 0 | 74* | 77*
C=CCn1c(CNS(=O)(=O)c2ccc(Br)cc2)n[nH]c1=S | 1 | 2 | -4 | -1 | 3 | 2 | .
COc1cccc(CNC(=O)c2ccc(NC(=O)C3=CSCCO3)cc2)c1 | 8 | 1 | 8 | -3 | 2 | 61* | -6
O=C(CNc1ccccc1)N/N=C/c1ccc2c(c1)OCO2 | 11 | 0 | 0 | 1 | -2 | 3 | .
O=c1c2ccccc2[se]n1-c1ccccc1 | 84* | -1 | 49 | . | -2 | 40* | 41*
O=C1C=C(Nc2ccccc2C(=O)O)c2ccccc2C1=O | 12 | 97* | 17 | 2 | 38* | -71 | . | GFP chromophore=2.5*;Mtb FBA confirm=+;GDH-TPI counter-2=157*
CCN(C(=O)CSc1ncccn1)c1cccc2ccccc12 | 6 | . | 0 | 2 | 1 | 1 | .
COc1ccccc1-c1oc2ccccc2c1C#CC1(O)CCCCC1 | 0 | . | 20 | -5 | 24 | -9 | .
CC(=O)Oc1cccc(C(=O)Nc2ccc(NC(=O)c3cccs3)cc2)c1 | 8 | 5 | 14 | 4 | 2 | -12 | .
CCN(CC)CCN(Cc1cc2cc3c(cc2[nH]c1=O)OCCO3)C(=O)NC1CCCCC1 | 8 | -1 | -8 | 2 | 14 | 2 | .
COc1ccc(C(C(=O)NC2CCCCC2)N(C(=O)CCl)c2ccc(OC)cc2)cc1 (stereo unspecified) | 4 | 8 | 30 | 0 | 0 | -2 | .
CC(C)(C)OC(=O)C[C@H]1C/C=C\C[C@H](CC(=O)NCCO)C(=O)N[C@@H](c2ccccc2)COC1=O | 7 | . | -5 | -1 | 3 | 0 | .
SMILES | GDH-TPI counter-1 | RecA splice inh | Mtb betalactam | Mtb UGM inh | Mtb FBA inh | Rv3671c inh | Rv3671c cf | others
O=C(c1ccccc1)N1CCN(C(=O)c2nn3c(C(F)(F)F)cc(-c4ccccc4)nc3c2Br)CC1 | -8 | 1 | -15 | 2 | 1 | -5 | .
Cc1ccc(NC(=O)C(=O)c2cn(CC(=O)N3CCCCC3)c3ccccc23)cc1 | 26 | 2 | 9 | 0 | -2 | -14 | .
CC(C)c1nc(-c2ccccc2)c(-c2ccccc2)[nH]1 | 6 | 3 | -2 | -2 | 7 | 12 | .
COc1ccccc1CNCc1cc(=O)oc2c(C)c(C)ccc12 | 0 | -2 | 7 | 0 | 5 | -4 | .
C(=N\Nc1nc2ccccc2[nH]1)/c1c[nH]c2ccccc12 | 19 | 22 | 90 | 3 | 0 | 41* | 92*
COc1ccc(C2CC(C(C)(C)C)=NN2c2ccc(S(N)(=O)=O)cc2)cc1 (stereo unspecified) | 12 | . | . | . | -1 | . | .
NC(=O)NC(CC(=O)N1CCc2ccccc2C1)c1ccc(Cl)cc1 (stereo unspecified) | 0 | 0 | -4 | -4 | 1 | 8 | .
O=[N+]([O-])c1ccc(NCc2ccccc2)c2nonc12 | . | 5 | 6 | 7 | . | 49* | 43*
COc1cc2nc(Nc3ccc(C)c(Cl)c3)nc(N)c2cc1OC | 0 | 24 | 100 | 4 | 4 | 74* | 74*
O=C(Oc1cncc(Cl)c1)c1ccco1 | 5 | -5 | -4 | -1 | 33* | 63* | 88* | Mtb FBA confirm=57*;GDH-TPI counter-2=62*
Cc1c(CCC(=O)O)c(=O)oc2c(C)c(OCc3cc4c(cc3Cl)OCO4)ccc12 | 7 | 3 | -6 | -1 | 2 | -11 | .
Cc1nc2ccccc2n2c(O)c(CC(=O)O)cc12 | 8 | i | 8 | 0 | 3 | 53* | 5
CC12CCC(=O)N1C(C(=O)Nc1cc(C(F)(F)F)ccc1N1CCCCC1)CS2 (stereo unspecified) | 4 | -8 | -2 | -2 | 1 | 40* | 0
COc1cccc(-c2cc(CC3(O)CCN(CCCc4ccccc4)CC3)on2)c1 | 0 | -1 | 93 | 2 | 0 | -5 | .
CC1CCN(S(=O)(=O)c2ccc3[nH]c(=O)c(=O)[nH]c3c2)CC1 | 20 | 1 | -12 | -4 | 7 | 62* | -3
N#CC(C(=O)Nc1cccc(Cl)c1)=C1Nc2ccccc2N1 | 30 | 0 | -2 | 0 | 0 | 5 | .
O=C(c1cnn2c(C(F)(F)F)cc(-c3ccco3)nc12)N1CCCCCC1 | 17 | -18 | 3 | 2 | 3 | -7 | .
